# Screening data as filed in PubChem BioAssay.
# Compounds with a hit are over-represented: about 8% of the library has one in this group of screens.
# LASV entry inh: Lassa virus entry inhibition; Lassa virus pseudotype entry inhibition, cell reporter; Potency, µM (titrated, usually from 37.9 µM), most hits filed as inhibitors; 300,000 tested, 1.2% active; calls by dose curve; tested in HEK293 cells; note: nearly all actives have a fitted effect of over 50% in size
# HCV inh: blocks hepatitis C virus | 340,000 tested, 3.4% active | AID 651820 | Huh7.5.1 HCVcc-Cre infection, luciferase reporter, 44 h | Potency, µM (highest dose often 41.8 µM), hits mostly inhibitors; active = well fitted inhibition curve with a large enough effect; inconclusive = small, poorly fitted or top-dose-only effect, or another doubt; inactive = no such curve, though single readings can be large or run the other way
#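 Seed cells (1,000/well) for 4 h; treat with compound and infect with HCVcc-Cre, moi about 0.5. Incubate 44 h, then detect luciferase activity.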
# SARS PLpro yeast: inhibitors of SARS-CoV papain-like protease in yeast; S. cerevisiae expressing SARS-CoV PLpro, growth rescue; Potency, µM (series often up to 32.9 µM), most hits filed as activators; 330,000 tested, 0.19% active; calls by dose curve; note: nearly all actives have a fitted effect of over 55% in size
# HCMV inh: blocks human cytomegalovirus replication; HFF cells, HCMV-luciferase reporter, 72 h; active compounds read low; activity change, negative = inhibition, % at 57.5 µM; 410,000 tested, 4.5% active; in the data active = activity change below about -60%; inconclusive = no clear call, values can overlap the other calls; inactive = above about -39%
#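 Inhibition of viral replication was scored as loss of reporter luminescence in HFFs infected with HCMV-luciferase (MOI 1 PFU/cell) for 72 h; compounds tested at 2 doses, normalized to buffer and Salinomycin controls.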
# FMDV antiviral: antivirals against foot and mouth disease virus; FMDV antiviral cell-based qHTS; Potency, µM (highest dose often 57.9 µM), most hits filed as inhibitors; 410,000 tested, 1.2% active; AID 1159524; calls by dose curve; tested in HEK293T cells; note: read-out not given here; nearly all actives have a fitted effect of over 45% in size
# MARV entry inh: inhibitors of Marburg virus binding or cell entry. Marburg virus pseudotyped entry inhibition, cell reporter. Potency, µM (highest dose often 37.8 µM), actives largely listed as inhibitors. 300,000 tested, 1.8% active. AID 540276; calls by dose curve; tested in HEK293 cells
# Numbers stand for hits; n = inactive; u = inconclusive; x = not tested or not shown; ! = not confirmed by another sample.
SMILES,LASV entry inh,HCV inh,SARS PLpro yeast,HCMV inh,FMDV antiviral,MARV entry inh
CC(=O)c1ccc(Oc2ccc(C(=O)c3ccc(C)c(C)c3)cc2[N+](=O)[O-])cc1,1.5µM,n,n,n,n,u
NC(=O)c1ccc2nc(NC(=O)c3ccc(N)cc3)sc2c1,u,n,n,n,n,u
Cc1cccc(NC(=S)NCCC(C)C)c1,u,u,n,n,n,1.5µM
Cc1cc(C(=O)NC2CCCc3c2cnn3-c2ccccc2F)nc(C)n1 (centres undefined),u,x,n,n,n,u
Cc1cc(C(=O)CSc2nnnn2-c2ccc(O)cc2)c(C)n1Cc1ccc2c(c1)OCO2,u,u,n,n,u,n
COc1cccc(-n2c(-c3ccco3)nc3c(cnn3-c3ccc(C)cc3)c2=O)c1,u,x,x,-76,u,n
CC1(c2nnc(-c3ccncc3)o2)CC(c2ccc(Cl)cc2)=NO1 (centres undefined),x,11µM,x,n,u,x
O=[N+]([O-])c1ccc(N/N=C/c2ccc(O)c(O)c2O)c(S(=O)(=O)N2CCOCC2)c1,n,u,n,n,u,n
COc1ccc(N2CCN(C(=O)COCc3cc(-c4ccc5c(c4)OCO5)on3)CC2)cc1,n,n,n,n,n,n
N#CC(c1ccc(Cl)nn1)c1ccc(Cl)cc1Cl (centres undefined),u,11µM,n,n,n,u
COc1ccc(C(=O)NCc2nnc(SC)n2-c2ccccc2C)c(OC)c1OC,x,x,x,x,n,x
O=C(Nc1cccc(Cl)c1)c1ccc(OC(=S)N2CCOCC2)cc1,n,12.6µM,n,u,n,n
C=CCn1cc(C(=O)N2CCc3ccccc3C2)c(=O)c2cc(S(=O)(=O)N(CC)CC)ccc21,u,n,n,-67.4,n,n
COc1ccc(CN2CCOc3ccc(C(O)c4cccnc4)cc3C2)cc1O (centres undefined),x,x,x,x,n,x
C=CCOC(=O)C1=C(C)NC(=S)NC1/C=C/c1ccccc1 (centres undefined),n,u,n,n,u,n
COc1ccc(OCc2nc3c4c(-c5ccc(OC)cc5)c(-c5ccc(OC)cc5)oc4ncn3n2)cc1,n,x,x,n,n,n
CCOc1ccc(-n2c(C)nc3c(cnn3-c3ccc(Cl)cc3)c2=O)cc1,n,n,n,n,n,n
CCOC(=O)c1ccc(-n2[nH]c(-c3ccccc3)cc2=O)cc1,u,14µM,n,n,u,n
O=c1c2cc(Br)ccc2[nH]c(=S)n1Cc1cccnc1,n,n,n,n,n,n
COc1cccc(CNC(=O)c2ccc(-n3c(C)cc4c3CCC(C)C4)cc2)c1 (centres undefined),u,x,x,-83,n,x
Cc1ccccc1CNC(=O)c1ccc(-n2c(C)cc3c2CCCC3)cc1,u,x,x,n,n,x
CC(C)=NOCc1ccc(-c2cn([C@@H]3COC[C@@H]3O)nn2)cc1,x,x,x,x,x,n
CCCCN(C)CCCNC(=O)c1cn(CC)c2ccc(S(=O)(=O)N3CCc4ccccc4C3)cc2c1=O,n,u,n,-67.6!,n,5.62µM
CCOc1cc(OCC)cc(C(=O)Nc2cccc(-c3nc4ccccc4[nH]3)c2)c1,u,x,x,-98,u,x
CCOC(=O)[C@@H]1[C@H]2COc3ccc(Br)cc3[C@H]2N2C(=O)N(c3ccc(Br)cc3)C(=O)[C@]12C,x,32µM,n,x,n,x
SMILES,LASV entry inh,HCV inh,SARS PLpro yeast,HCMV inh,FMDV antiviral,MARV entry inh
COc1ccc(OC)c(CCNC(=O)Cc2ccc(NC(=O)C3=C(C)OCCS3)cc2)c1,x,x,x,n,n,x
Cc1cc(C(=O)COC(=O)C2=COCCO2)c(C)n1-c1ccc2c(c1)OCO2,n,n,n,n,n,n
COc1ccc(OC)c(CCNC(=O)c2cccc(NC(=O)C3=C(C)OCCS3)c2)c1,x,11.2µM,n,n,n,x
Cc1cc(N/N=C/c2cccc([N+](=O)[O-])c2)nc(-n2nc(C)cc2C)n1,n,u,n,u,n,n
CCOC(=O)c1c(C)[nH]c(C)c1S(=O)(=O)N1CCCC(C(=O)N2CCN(c3cc(C)ccc3C)CC2)C1 (centres undefined),n,x,x,n,u,x
COC(=O)c1ccc(NC(=O)CSc2nc(=O)n(Cc3ccco3)c3c2CCC3)cc1,n,x,x,n,u,x
CCCN1CCCc2cc(CN(CCCN3CCOCC3)C(=O)Nc3ccc(CC)cc3)ccc21,u,x,x,n,n,x
CCCNC(=O)c1cc(-c2ccc(OC)cc2)on1,u,n,n,n,n,10µM
O=C(O)c1ccc2nc(-c3ccccc3)sc2c1,2.2µM,n,n,u,2.5µM,1.5µM
Cc1ccc(Cn2nc3c(cc2=O)CCc2ccccc2-3)cc1,x,14µM,n,n,n,x
Cc1cc(C(=O)CSc2nnnn2-c2ccccc2)c(C)n1-c1ccc2c(c1)OCO2,6.51µM,u,n,n,n,u
COc1ccc(C)cc1NC(=O)C(=O)NCCc1sc(-c2ccc(Cl)cc2)nc1C,n,x,x,n,n,x
CN(C)CCNC(=O)CN1C(=O)CCn2nc(-c3cn(C)c4ccccc34)cc21,n,x,x,n,n,x
Cc1cc(N/N=C/c2ccc(O)cc2O)nc(-n2nc(C)cc2C)n1,7.3µM,u,n,u,u,3.7µM
Cc1cc(=O)n(CC(=O)NCc2ccc(OC(C)C)cc2)c2c1c(C)nn2-c1cccc(F)c1,n,x,x,n,n,x
Cc1cccnc1-c1cccc2c1OC(CNC(=O)C1CCCc3c1[nH]c1ccccc31)C2 (centres undefined),x,x,x,x,n,x
CCN(Cc1ccccc1)S(=O)(=O)c1cc(C(=O)NC(C)C2CC3CCC2C3)ccc1OC (centres undefined),3.2µM,11µM,n,-88,n,u
O=C(Nc1cccc2ccccc12)c1ccc(OC(=S)N2CCOCC2)cc1,1.46µM,u,n,n,x,2.59µM
CCOc1ccc(C(OC(=O)c2ccco2)C(=O)NCc2ccc(C)cc2)cc1 (centres undefined),n,n,n,-74,n,n
COc1cc(CN2CCCC(c3nc(-c4ccncc4)ncc3-c3ccccc3)C2)ccc1O (centres undefined),x,x,x,x,n,x
Cc1csc2nc(CCNS(=O)(=O)c3ccc(F)cc3)cn12,n,x,x,u,n,x
C[C@H]1CCC/C=C/[C@@H]2C[C@H](O)C[C@H]2[C@H](O)/C=C/C(=O)O1,x,0.562µM,x,-97.9,n,x
Cc1ccc(Cl)cc1-c1cc(C(=O)N2CCc3ccccc3C2)[nH]n1,x,x,x,-98,n,x
Cc1cccc(N2CCN(c3nc4ccc(C(=O)c5ccccc5)cc4n4cnnc34)CC2C)c1 (centres undefined),u,x,x,n,n,x
O=C(c1cc(Sc2ccc(Cl)cc2)nc2ccccc12)N1CCN(c2ccccn2)CC1,u,u,n,n,u,n
SMILES,LASV entry inh,HCV inh,SARS PLpro yeast,HCMV inh,FMDV antiviral,MARV entry inh
COC(=O)c1ccc(C(=O)NC2CCCc3c2cnn3-c2ccccc2F)nc1 (centres undefined),x,n,n,n,n,x
Nc1cc2sc(-c3ccc(C(=O)O)cc3)nc2cc1Cl,13µM,n,n,n,n,13µM
NC1=C(Br)C(=O)c2ncccc2C1=O,u,u,x,-102,4µM,2.5µM
COc1ccc(-c2cc(CCCC(=O)NCCc3cc(OC)ccc3OC)no2)cc1,n,10µM,n,n,u,u
CC(=O)OC1CC(OC2C(O)CC(OC3C(O)CC(OC4CCC5(C)C(CCC6C5CCC5(C)C(C7=CC(=O)OC7)CCC65O)C4)OC3C)OC2C)OC(C)C1OC1OC(CO)C(O)C(O)C1O (centres undefined),0.1µM,0.79µM,x,-98,n,u
Cc1cccc(-n2c(-c3ccco3)nc3ccccc3c2=O)c1C,n,n,n,-76,n,u
